# Laboratory results reported in PubChem BioAssay (NCI).
# This is part of a sample that, as a whole, favours compounds with a hit. Of some 83,000 tested, about 20% had one in any assay.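 A percent growth of 40 corresponds to 60% growth inhibition; 0 means no net growth; -100 means all cells died. Active threshold: below 10.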 Active and inactive are the calls of the source.
# Tested on: SK-OV-3 ovarian
# Assay: NCI-60 one-dose screen, 48 h (100 = growth as untreated, 0 = no growth, -100 = all killed)
# Details: 10 µM unless noted
row,Compound,growth
1,COc1ccc2c(c1)/C(=C1/S/C(=N/c3nnc(C)s3)NC1=O)C(=O)N2Cc1ccc(Br)cc1,52.1% (inactive)
2,CCOP1(=O)CC(C)=C(Cl)C(P(=O)(O)O)C1 (stereo not given),110% (inactive)
3,O=C(O)CC1Cc2ccccc2C1C(=O)O (stereo not given),102% (inactive)
4,Nc1cc2c(cc1Br)[nH]c(=O)c1ccccc12,62.4% (inactive)
5,CCc1ccc(C(=Nc2ccc(N(C)C(=O)CN3CCN(C)CC3)cc2)c2c(O)[nH]c3ccc(C(=O)OC)cc23)cc1,-61.5% (active)
6,N#CCCCCCCCCCCC#N,109% (inactive)

# Tested on: IGROV1 ovarian
# Assay: as above
# Details: 10 µM unless noted
row,Compound,growth
1,COc1nc(OC)nc(-c2cc(C(=O)c3ccc(Br)cc3)n3cc(C)cc(C)c23)n1,62.4% (inactive)
2,CC(=O)OCC(=O)[C@@]1(O)[C@H](C)C[C@H]2[C@@H]3C=C(C)C4=Cc5c(cnn5-c5ccc(F)cc5)C[C@]4(C)[C@H]3[C@@H](O)C[C@@]21C,16% (inactive)
3,CC(=O)/C(=C\c1c(-c2ccccc2)[nH]c2ccccc12)S(=O)(=O)c1ccccc1,-5.76% (active)
4,COc1ccc(/C=N/c2cc(C(C)(C)C)nn2-c2ccccc2)cc1,125% (inactive)
5,CCC1(CC)C(OC)NC(Br)=C(C#N)C1(C#N)C(N)=O (stereo not given),-8.89% (active)
6,COc1ccc(CN2C(=O)/C(=C\C(=O)c3ccc(OCCN4CCCC4)cc3)c3ccccc32)cc1,81.4% (inactive)
7,COc1ccc(/C=C2\SC(=O)N(Cc3cc(=O)oc4ccc(OC)cc34)C2=O)cc1,98.1% (inactive)
8,c1cc(C2CCCCC2)ccc1OCCCCCCN1CCNCC1,8.79% (active)
9,COc1cc(/C=C/C(=O)/C=C(/C=C/c2ccc(OC(C)=O)c(OC)c2)OB(F)F)ccc1OC(C)=O,65.5% (inactive)
10,Cc1c([C@H](C(Cl)Cl)[C@H](O)[C@H]2C[C@H](C)C(=O)O2)ccc2c1C(=O)[C@H]1[C@H]2C[C@@H](Br)[C@@]23O[C@@H](CO[C@H]2O)CC13C (stereo not given in full),36.5% (inactive)
11,N=C(N)c1ccc(-c2ccc(-c3ccc(Cl)cc3)s2)s1,-49.5% (active)
12,COc1cc([C@@H]2c3cc4c(cc3[C@H](O)[C@H]3COC[C@@H]23)OCO4)cc(OC)c1OC,71.1% (inactive)
13,O=Nc1c(-c2c(O)[nH]c3cc(Br)ccc23)[nH]c2ccccc12,-44.5% (active)
14,CC(C)(C)C(=O)OCOP(=O)(OCOC(=O)C(C)(C)C)C1CC(O)N(O)C1=O (stereo not given),3.72% (active)
15,CC1(C)CC(=O)C2=C(C1)Oc1nc(N)c(C#N)c(N)c1C2c1ccc(F)cc1 (stereo not given),500% (inactive)
16,O=C1c2cc([N+](=O)[O-])ccc2-c2cc(Cl)c(NC(=O)C(F)(F)F)cc21,110% (inactive)
17,COc1ccc(CNCCCN2C(=O)c3ccc4c5c(ccc(c35)C2=O)C(=O)N(CCCNCc2ccc(OC)c(OC)c2OC)C4=O)c(OC)c1OC,-79.6% (active)

row,Compound,growth
1,O=C(Nc1ccccc1)Nc1ccc(Nc2ncnc3sc4c(c23)CCCC4)cc1,107% (inactive)
2,O=S(=O)(Cc1cccc2c(CS(=O)(=O)c3ccc(Cl)cc3)cccc12)c1ccc(Cl)cc1,91.4% (inactive)
3,COc1cc(CNC(=O)CCCC/C=C/C(C)C)ccc1OCc1nnc(Nc2ccccc2F)o1,58.4% (inactive)
4,Nc1nc2c(c3ncncc13)C(c1cccc(C(F)(F)F)c1)Cc1ncncc1-2 (stereo not given),54.4% (inactive)
5,Cn1cnc2nc[nH]c2c1=S,113% (inactive)
6,O=C(O)c1ccc(-c2nn(-c3ccc(C(=O)O)cc3)cc2CNc2ccc(Br)cc2)cc1,115% (inactive)
7,CCC(C)C1NC(=O)C(CC(C)C)NC(=O)C(C)NC(=O)C(C(C)C)NC(=O)C(CCCCN)NC(=O)C(CC(C)C)NC(=O)C(C(C)C)NC(=O)[C@H](C)NC(=O)C(C(C)CC)NC(=O)C(CCCN=C(N)N)NC(=O)C(CCCCN)NC(=O)C(CCCN=C(N)N)NC(=O)C(CCCCN)NC(=O)C([C@H](C)CC)NC(=O)C(CCCCN)NC1=O (stereo not given in full),12.4% (inactive)
8,CCC(CCCN1C(=O)c2ccccc2C1=O)Nc1cc(OC)cc2cccnc12 (stereo not given),-7.61% (active)
9,O=c1c(N=Nc2nccs2)c(-c2ccccc2)[nH]n1-c1nc(-c2ccccc2)cs1,44.2% (inactive)
10,Cc1ccc(C(=O)Nc2ccc(CN3CCN(C)CC3)c(C(F)(F)F)c2)cc1C#Cc1cncc2ncccc12,-82.7% (active)
11,CCOC(=O)C1C(=O)C(=O)N(C(C)C)C1C(=O)OCC (stereo not given),110% (inactive)
12,COc1cc2c(cc1OC)C(Cc1cc(OC)c(OC)cc1[N+](=O)[O-])=NCC2,98.1% (inactive)
13,COc1ccc2c(c1)/C(=C1/S/C(=N/c3nnc(C)s3)NC1=O)C(=O)N2Cc1ccc(Br)cc1,40.9% (inactive)
14,Nc1cc2c(cc1Br)[nH]c(=O)c1ccccc12,19% (inactive)
15,CCc1ccc(C(=Nc2ccc(N(C)C(=O)CN3CCN(C)CC3)cc2)c2c(O)[nH]c3ccc(C(=O)OC)cc23)cc1,-65.4% (active)
16,N#CCCCCCCCCCCC#N,124% (inactive)
17,O=C1CSC(c2ccccc2Cl)N1c1nnc(-c2ccncc2)o1 (stereo not given),89% (inactive)
